SMILES strings stand for the structures. Hit rate of the full screen: of about 410,000 compounds, about 18,000 (4.4%) were called active. Roughly 7% stayed inconclusive and do not appear here. Cut-off read from the data, not from the text of the source: active = activity change below about -60%; inconclusive = no clear call, values can overlap the other calls; inactive = above about -39%. This excerpt belongs to a sample that is enriched for actives.
% is set by controls: 0 for no effect and ±100 for the full control effect.

A short description of the experiment: qHTS Assay for inhibitors of the human cytomegalovirus (HCMV). The note with it: HFF cells, HCMV-luciferase reporter, 72 h; at 57.5 µM; hits give low values. The source says: NCGC Assay Overview: Infection with human cytomegalovirus (HCMV) continues to pose significant threats for pregnant women and immunocompromised hosts. HCMV causes serious morbidity and mortality in transplant recipients, and congenital HCMV is the leading infectious cause of mental retardation and deafness in children. In the 1990s, the annual costs associated with the disease burden of congenital CMV were estimated at around $2 billion. A HCMV vaccine is not available yet and HCMV therapies result in intolerable side effects and emergence of drug resistant viruses. […] Towards this goal we have developed and characterized a luciferase HCMV reporter that was initially used in 96 well plates and then optimized to 1536-well plates for utilization in screening of the MLSMR collection, the NGCG diversity collection and the NCGC Pharmaceutical Collection of approved and investigational drugs.
NCGC Assay Protocol Summary:
This is a cell-based assay for HCMV inhibition in HFFs cells. The screening used 2 compound doses and the HCMV-luciferase at MOI of 1 PFU/cell. Cells were treated and infected with HCMV. At 72 h post infection cell lysates were collected and luciferase activity was determined using the Glomax-Multi + Detection System (Promega, Madison, WI). Data were normalized to the controls for basal activity (buffer only) and known HCMV inhibitors Salinmoycin.
1536-well assay protocol for the assay:
(1) Add 3 ul CMV/HFF cell culture. 1000 cells/well in DMEM nirmal media.
(2) Incubate 16 hr at 37C.
(3) Add 23 nl control compound, 10uM of Salinomycin.
(4) Add 23 nl compounds in DMSO solution.
(5) Add 3 ul CMV suspension. Final 1 puf/ul, Virus stock 2000pfu/ul
(6) Incubate 72 hrs at 37C.
(7) Add 4 ul OneGlo Luc Reagent.
(8) Incubate 5 min at room temperature.
On to `CCC(CC)C(=O)Nc1ccc(S(=O)(=O)Nc2nccs2)cc1`, for which the activity change, negative = inhibition is -32.7% (inactive). In the case of `Cc1[nH]n(-c2cccc(Cl)c2)c(=O)c1-c1ccc(Cl)cc1`, the activity change, negative = inhibition is -66.9% (active). Then `COc1ccccc1C(=O)NCCC(=O)N(C)Cc1cccnc1`, with 0% (inactive); and `COc1ccccc1CC(NC(C)=O)C(=O)NC1CCN(C(=O)Nc2ccccc2Cl)CC1` (stereo not given), with 0.54% (inactive). For `O=c1o[nH]c(-c2ccccc2)c1N=Nc1c(F)cccc1Cl` the value was -12.9% (inactive); for `COc1cc(NS(=O)(=O)c2ccc3c(c2)OCC(C(=O)N2CCCC2)O3)cc(OC)c1` (stereo not given), -21.9% (inactive); for `COc1cc(OC)cc(C(=O)N[C@H](C(=O)Nc2nc3ccccc3[nH]2)C(C)C)c1`, -77% (active). Consider `CCCS(=O)(=O)NC(=O)C1(C)CCCN(C(=O)c2cc(C)on2)C1` (stereo not given), for which the activity change, negative = inhibition is 32.5% (inactive). Regarding `COCCn1c(SCC(=O)c2cc(C)ccc2C)nc2cc(C(=O)NC3CCCC3)ccc2c1=O`, the activity change, negative = inhibition is -4.52% (inactive).

Regarding `CCOc1ccc(Br)cc1S(=O)(=O)N1CCC(C(=O)O)CC1`, the activity change, negative = inhibition is -26.6% (inactive). For `CCCSc1nc(NCc2ccco2)c2c3c(sc2n1)COC(C)(CC)C3` (stereo not given), the activity change, negative = inhibition was -2.99% (inactive). `CS(=O)(=O)N1CCc2nc(-c3ccccc3)sc2C1`: the activity change, negative = inhibition was 154% (inactive). On to `Cc1ccc(OCCSc2nc(C)c(Cc3ccccc3)c(=O)[nH]2)cc1`, for which the activity change, negative = inhibition was -3.53% (inactive). For `OC(COc1ccc(CN2CCSCC2)cc1)CN1CCCCC1` (stereo not given), the activity change, negative = inhibition was 0% (inactive). In the case of `CC(=O)N1CCCc2ccc(NS(=O)(=O)c3ccc(F)cc3F)cc21`, the activity change, negative = inhibition was 51.5% (inactive). Take `O=C(CO/N=C/c1ccccc1O)NNC(=O)c1ccccc1Cl`: the activity change, negative = inhibition is 35% (inactive). With `CCOc1ccc(CCNC(=O)COC(=O)CCS(=O)(=O)c2ccc(C)cc2)cc1OCC`, the activity change, negative = inhibition is 55.9% (inactive).

For `O=C1CCCC2=C1C(c1cccs1)n1nc(SCc3ccccc3)nc1N2` (stereo not given), the activity change, negative = inhibition is -15.6% (inactive). Then `Cc1ccccc1NC(=O)Cn1c(=O)n(CCc2ccccc2)c(=O)c2ccccc21`, with 24.5% (inactive); and `C[C@@H]1CC[C@@]2(OC1)O[C@H]1C[C@H]3[C@@H]4CC=C5C[C@@H](O)[C@H](O)C[C@]5(C)C4CC[C@]3(C)[C@H]1[C@@H]2C` (stereo not given in full), with -70.9% (active); and `CCOc1ccc(C(=O)NCC(=O)N2CCCCCCC2)cc1OCC`, with -11.3% (inactive). Then `O=C(CSc1nc(-c2cccc(F)c2)[nH]c1-c1ccccc1)Nc1ccc2c(c1)OCO2`, with -87.5% (active). Then `Cc1ccc(-c2onc(C)c2C)cc1S(=O)(=O)Nc1ccccn1`, with 52.8% (inactive). Take `C=CC[n+]1c(-c2ccc(C)cc2)csc1NNC(=O)Nc1ccccc1`: the activity change, negative = inhibition is -69.2% (active).

Regarding `CCOc1cccc(C(=O)Nc2nnc(S(=O)(=O)N(C)c3ccc(C)cc3)s2)c1`, the activity change, negative = inhibition was -25.8% (inactive). For `O=C(OC12CC3CC(CC(C3)C1)C2)c1ccc(NCc2cc(O)ccc2O)cc1`, the activity change, negative = inhibition was -100% (active).

Consider `Cc1ccn(-c2cccc(-n3ccc(C)n3)n2)n1`, for which the activity change, negative = inhibition was 65.3% (inactive). `Cn1ccnc1SCC(=O)Nc1ccc2c(c1)OCCO2`: the activity change, negative = inhibition is 147% (inactive). Consider `Cc1cc(N2C(=O)C(=O)/C(=C(/O)c3ccccc3)C2c2cccc(Br)c2)no1` (stereo not given), for which the activity change, negative = inhibition was -20.6% (inactive). `Cc1c(C(=O)OC(C)C)sc(NC(=O)c2cccnc2)c1C#N`: the activity change, negative = inhibition is 4.66% (inactive).

Regarding `CCc1cnc2c(c1SCC(=O)c1ccccc1)c(=O)n(C)c(=O)n2C`, the activity change, negative = inhibition is -3.48% (inactive). Then `COc1cc(C2c3cc4c(cc3C(O)C3COC(=O)C23)OCO4)cc(OC)c1OC` (stereo not given), with -89.9% (active); and `O=C(NC(Cc1ccccc1)C(=O)O)/C(=C\c1ccccc1)NC(=O)c1ccco1` (stereo not given), with 54.3% (inactive). As to `CS(=O)(=O)N(CC(=O)N/N=C/c1ccccn1)c1ccc(Oc2ccccc2)cc1`, the activity change, negative = inhibition is -1.4% (inactive).

On to `Cc1oc(C)c2c(=O)cc(-c3ccc4c(c3)OCO4)cc(OC(=O)c3ccc(Cl)cc3)c12`, for which the activity change, negative = inhibition was 8.11% (inactive). With `CCN1C(=O)C(C(=O)NC(C)c2ccccc2)C2CC1(C)Oc1ccccc12` (stereo not given), the activity change, negative = inhibition was -37% (inactive). Consider `CCCCCC1CCC(c2nnc(SCC(C)=O)o2)CC1` (stereo not given), for which the activity change, negative = inhibition was -99.8% (active). Then `CCc1cccc(NC(=O)c2cc(-c3ccccc3)n[nH]2)c1`, with 46.1% (inactive); and `Cc1ccc(Cl)cc1NC(=O)C(C)n1nnc2sc(-c3ccccc3)cc2c1=O` (stereo not given), with 17.8% (inactive); and `Cc1cccc(NC(=O)C2CCN(S(=O)(=O)c3c(C)noc3/C=C/c3ccco3)CC2)c1`, with -40% (inactive). Consider `COc1ccc(OC)c(CCNC(=O)CCCn2c(=O)c3cccn3c3cccnc32)c1`, for which the activity change, negative = inhibition was 6.58% (inactive).

Turning to `COc1cc(OC)c(C(=O)NNC(=O)c2ccccc2-n2cccc2)cc1OC`, the activity change, negative = inhibition was -25.6% (inactive). As for `CC(C)Oc1ccc(/C=N/NC(=O)c2nnn(-c3nonc3N)c2CN(C)C2CCCCC2)cc1`, the activity change, negative = inhibition is 7.96% (inactive). Turning to `NS(=O)(=O)c1ccc2nc(NC(=O)COc3ccccc3)sc2c1`, the activity change, negative = inhibition was -8.44% (inactive). In the case of `CCN1CCN(c2cc(C)c3cc(NC(=O)c4cc(Cl)ccc4OC)ccc3n2)CC1`, the activity change, negative = inhibition was -99.2% (active).

`COc1cc(CNCCSc2nnnn2C)ccc1OCc1c(F)cccc1Cl`: the activity change, negative = inhibition was -60.3% (active). In the case of `C[C@H]1Cn2cnc(C(=O)N[C@@H](Cc3c[nH]c4ccccc34)C(=O)OC(C)(C)C)c2C(=O)N1`, the activity change, negative = inhibition was 16% (inactive).

With `COc1ccc(CCNC(=O)c2cc3cccc4c3n2CC(C)S4)c(OC)c1OC` (stereo not given), the activity change, negative = inhibition is 0% (inactive). For `Cc1ccc(-c2cn3cc([N+](=O)[O-])ccc3n2)cc1`, the activity change, negative = inhibition is -89.1% (active). Regarding `CC(=O)Nc1ccc(NC(=O)c2cc3sccc3n2Cc2ccc(F)cc2)cc1`, the activity change, negative = inhibition is -10% (inactive). Then `O=C(CSc1ccsc1[N+](=O)[O-])N1CCCCC1`, with 3.43% (inactive). In the case of `CNP1(NC)=Nc2nn(-c3ccccc3)c(N)c2C(c2ccccc2)=N1`, the activity change, negative = inhibition was 43.5% (inactive).

In the case of `Cc1c(Cl)cccc1NC(=O)C1CCCN(c2ncnc3onc(C)c23)C1` (stereo not given), the activity change, negative = inhibition was 4.4% (inactive).

As to `O=C(COC(=O)CCc1nc2ccccc2c(=O)[nH]1)Nc1ccc(N2CCOCC2)cc1`, the activity change, negative = inhibition is -20.5% (inactive). Take `O=C(NCc1nnc(SCC(=O)N2CCC(Cc3ccccc3)CC2)o1)c1ccco1`: the activity change, negative = inhibition is -25.7% (inactive).

These data come from PubChem BioAssay AID1259415 (National Center for Advancing Translational Sciences (NCATS), 2018).
